Target: PUM1 PUF domain R3-LWS (Homo sapiens, UniProt Q14671 828-1176, C935L;R936W;Q939S)
Experiment: yeast three-hybrid, YBZ-1, SC-Leu-His + 0.5 mM 3-AT, 4 days
Conditions: tags: N-Gal4 AD-HA kept; label: inside an RPR1-promoter hybrid RNA with tandem MS2 sites; ssRNA
Outline: (§1)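 Pumilio-1 PUF domain libraries, randomized at the three base-contacting residues of each repeat, were co-expressed with matching RNA elements from a centromeric plasmid in strain YBZ-1, which carries a LexA–MS2 coat fusion and a HIS3 reporter. Transformants grew for four days on SC-Leu (input) or on SC-Leu-His + 0.5 mM 3-AT (selection), and the repeat regions were PCR-amplified and Illumina-sequenced. The interaction score is the log change in variant frequency from input to selection. That logarithm is base 2, with a pseudocount of 1 where a variant was absent.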

Row | Sequence | binding signal
1 | GGCUAGAACUAGUGGAUCCCCCGGCGCCCGGCGGCUCGAGCCCGGGUAAGUGUAAUUAGUCUGCAUGCCGCCGGGCGCCAUGCCUGCAGGUCGACUCUAGAAAACAUG | 4.58 log2 enrichment (interaction score)
2 | GGCUAGAACUAGUGGAUCCCCCGGCGCCCGGCGGCUCGAGCCCGGGUAAGUGUAAGUAGUCUGCAUGCCGCCGGGCGCCAUGCCUGCAGGUCGACUCUAGAAAACAUG | 6.62 log2 enrichment (interaction score)
3 | GGCUAGAACUAGUGGAUCCCCCGGCGCCCGGCGGCUCGAGCCCGGGUAAGUGUAAAUAGUCUGCAUGCCGCCGGGCGCCAUGCCUGCAGGUCGACUCUAGAAAACAUG | 4.31 log2 enrichment (interaction score)

Target: PUM1 PUF domain R4-SPM (Homo sapiens, UniProt Q14671 828-1176, N971S;H972P;Q975M)
Experiment: as above
Conditions: tags: N-Gal4 AD-HA kept; label: inside an RPR1-promoter hybrid RNA with tandem MS2 sites; ssRNA
Outline: as §1

Row | Sequence | binding signal
4 | GGCUAGAACUAGUGGAUCCCCCGGCGCCCGGCGGCUCGAGCCCGGGUAAGUGUACAUAGUCUGCAUGCCGCCGGGCGCCAUGCCUGCAGGUCGACUCUAGAAAACAUG | 0.15 log2 enrichment (interaction score)
5 | GGCUAGAACUAGUGGAUCCCCCGGCGCCCGGCGGCUCGAGCCCGGGUAAGUGUAAAUAGUCUGCAUGCCGCCGGGCGCCAUGCCUGCAGGUCGACUCUAGAAAACAUG | 3.49 log2 enrichment (interaction score)
6 | GGCUAGAACUAGUGGAUCCCCCGGCGCCCGGCGGCUCGAGCCCGGGUAAGUGUAUAUAGUCUGCAUGCCGCCGGGCGCCAUGCCUGCAGGUCGACUCUAGAAAACAUG | 3.22 log2 enrichment (interaction score)

Source: publication PMC8384837, “Expanding the binding specificity for RNA recognition by a PUF domain”
